Shiga toxin inh = blocks Shiga toxin action in Vero cells; Vero cells, Shiga toxin protein synthesis inhibition reporter; inhibition, % at 38.7 µM; AID 2315; actives 9.2% (n = 290,000); in the data active means inhibition mostly above about 28%, no sharp cut-off; inactive means mostly below about 43%
TbPYK inhibitor = T. brucei pyruvate kinase inhibition; Potency, µM (series often up to 76.8 µM), usual class: inhibitors; Q57TT1; TbPYK enzyme, Kinase-Glo Plus ATP luminescence, 45 min; actives 0.12% (n = 410,000); active means well fitted curve in the direction sought with a large enough effect; inconclusive means small, poorly fitted or top-dose-only effect, or another doubt; inactive means no such curve, though single readings can be large; an effect the other way counts as inactive or inconclusive; further: nearly all actives have a fitted effect of over 50% in size
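Assay buffer: 50 mM TEA pH 7.2, 100 mM KCl, 10 mM MgCl2, 0.05% BSA, 0.01% Tween-20. Pyruvate kinase from T. brucei plus substrate met compound, then ADP (130 uM final). Luminescence was read post 45 min RT.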
NS1 function inh = influenza NS1 inhibition. actives 0.4% (n = 270,000). Potency, µM (series often up to 46.1 µM); further: actives are rising curves; nearly all actives have a fitted effect of over 50% in size
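Growth recovery, yeast-based: influenza A NS1 expressed in S. cerevisiae causes slow growth, and suppressors are detected by OD600. The parent strain without NS1 is used as positive control.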
SARS PLpro yeast = SARS-CoV PLP inhibition in yeast; actives 0.19% (n = 330,000); Potency, µM (series often up to 32.9 µM), most hits filed as activators; AID 485353; S. cerevisiae expressing SARS-CoV PLpro, growth rescue; further: nearly all actives have a fitted effect of over 55% in size
CHX counter = affects cycloheximide protein synthesis inhibition readout, counter-screen; cell reporter, cycloheximide protein synthesis inhibition counterscreen; max response, %; actives 12% (n = 300,000); AID 2314; in the data active means max response mostly above about 13%, no sharp cut-off; inactive means mostly below about 14%; further: read at 38.3 µM for the half of the compounds with a filed dose
LmPK inh = inhibitors of Leishmania mexicana pyruvate kinase; Q27686; AID 1721; purified LmPK, Kinase-Glo ATP luminescence, 1 h; actives 0.37% (n = 290,000); Potency, µM (doses to about 57.5 µM), usual class: inhibitors; active means well fitted curve in the direction sought with a large enough effect; inconclusive means small, poorly fitted or top-dose-only effect, or another doubt; inactive means no such curve, though single readings can be large; an effect the other way counts as inactive or inconclusive
Target sequence (Q27686 whole entry, looked up): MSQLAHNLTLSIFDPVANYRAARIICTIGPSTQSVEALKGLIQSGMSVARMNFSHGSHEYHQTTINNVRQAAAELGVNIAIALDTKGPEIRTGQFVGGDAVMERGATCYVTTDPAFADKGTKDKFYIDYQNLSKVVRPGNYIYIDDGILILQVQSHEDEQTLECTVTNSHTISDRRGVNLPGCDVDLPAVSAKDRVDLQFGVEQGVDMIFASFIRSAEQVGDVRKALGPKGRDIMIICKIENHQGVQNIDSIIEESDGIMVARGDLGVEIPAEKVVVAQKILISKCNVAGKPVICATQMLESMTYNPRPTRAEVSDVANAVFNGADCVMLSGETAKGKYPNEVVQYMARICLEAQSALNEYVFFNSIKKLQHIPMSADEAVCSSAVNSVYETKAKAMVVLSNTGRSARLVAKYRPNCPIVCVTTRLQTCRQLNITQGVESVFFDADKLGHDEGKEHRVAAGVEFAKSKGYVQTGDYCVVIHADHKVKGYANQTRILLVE
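Pyruvate kinase activity monitored as ATP production (luciferase luminescence). Conditions: 0.1 nM enzyme, 0.5 mM PEP, 0.1 mM ADP, 1 h, RT; normalized against uninhibited and no-enzyme wells.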
A number is an active result; n = inactive; u = inconclusive; x = no result shown. Shown is part of a subset that was picked to be rich in hits. Unless noted, the call rests on the fitted dose curve.

SMILES | Shiga toxin inh | TbPYK inhibitor | NS1 function inh | SARS PLpro yeast | CHX counter | LmPK inh
Cc1ccc(Cl)cc1NC(=O)CCn1c(=O)c2cccn2c2cccnc21 | x | n | x | x | x | x
O=C(Nc1nc(-c2ccccn2)cs1)c1ccco1 | 89 | n | x | n | 54 | n
CCOc1ccc(NC(=O)CCC(=O)N/N=C/c2ccc3c(c2)OCO3)cc1 | n | n | x | n | 23 | n
CC(C)(C)NC(=S)Nc1ccc(Br)cc1 | 58.2 | n | n | n | 31.5 | n
O=C(Cc1ccccc1[N+](=O)[O-])NCCSCc1c(F)cccc1Cl | n | n | n | n | 40 | n
CCOC(=O)C1CCN(C(=O)/C=C/c2ccccc2OC)CC1 | n | n | n | n | n | n
O/N=C/c1ccc2cccc(O)c2n1 | 44.1 | n | n | n | 7.8 | n
COc1cccc(C=NNC(=O)c2ccncc2)c1O | x | n | x | x | x | x
O=C(O)C/C(=C\c1ccc(N2CCOCC2)c([N+](=O)[O-])c1)c1nc2ccccc2s1 | n | n | n | n | 20.4 | n
COc1ccc2[nH]c(=O)c(COC(=O)c3cccs3)cc2c1 | n | n | n | n | n | n
O=C(c1ccc(Cl)c(S(=O)(=O)N2CCOCC2)c1)N(Cc1ccco1)Cc1cccs1 | x | n | x | n | x | x
C/C(=N\NC(=O)c1ccc(Br)cc1)c1cccnc1 | n | n | n | u | 21.9 | n
Cc1ccc(OCCCN2CCOCC2)c([N+](=O)[O-])c1 | 74 | n | n | n | 36 | n
O=[N+]([O-])c1cccc2ccc(N3CCOCC3)nc12 | x | n | n | n | n | n
O=[N+]([O-])c1ccc(SCc2c(F)cccc2Cl)nc1 | n | n | n | n | 19 | n
Cn1c(-c2ccccc2)cnc1SCc1nc2ccccc2c(=O)[nH]1 | 114 | n | n | n | 27 | n
C=CCc1ccc(OCCn2cccc2C=O)c(OC)c1 | 116 | n | n | n | 49 | n
COC1OC(COCc2ccccc2)C(N)C(OCc2ccccc2)C1OCc1ccccc1 (centres undefined) | x | n | x | x | x | x
O=S(=O)(NCCSc1nnnn1-c1ccccc1)c1cccs1 | 43.1 | n | n | n | 33.4 | n
CC(C)c1ccc2oc3nc(N)c(C(=O)O)cc3c(=O)c2c1 | n | u | x | n | n | 7.1µM
O=C(O)[C@H](Cc1c[nH]c2ccccc12)N1C(=O)c2ccccc2C1=O | x | x | n | x | x | x
O=C(c1cc(COc2c(F)cccc2F)on1)N1CCCCCC1 | 81 | n | n | u | 61 | n
CC(N)CCCC(C)(C)O (centres undefined) | x | n | x | x | x | x
CC(=O)COc1ccc(-c2csnn2)cc1 | 42 | n | n | n | n | n
COc1cc(C[C@H](C)N)c(OC)cc1C | x | n | x | x | x | x
SMILES | Shiga toxin inh | TbPYK inhibitor | NS1 function inh | SARS PLpro yeast | CHX counter | LmPK inh
Cc1ccc(NCc2ccc(O)c3ncccc23)cc1 | n | n | n | n | 16.1 | n
O=C(c1ccccc1)c1ccc2c(c1)OCCOCCOCCO2 | 48.8 | n | n | n | 14.0 | n
Cc1nnnn1/C(=C\c1ccccc1)C(=O)OCC(=O)NC1CCCCC1 | x | n | x | n | x | x
CC(=O)Oc1ccc(N2C(=O)C3C4C=CC(CO)(O4)C3C2=O)cc1 (centres undefined) | n | u | n | n | n | n
Cc1ccc(NC(=O)C(=O)NCc2ccc(Cl)cc2)cc1 | x | n | x | x | x | x
CC(C)c1ccc2nc(NC(=O)C3CC3)sc2c1 | 70 | n | n | n | 52 | n
O=C(NCC1CCN(C(=O)c2c(F)c(F)c(F)c(F)c2F)CC1)c1c(F)c(F)c(F)c(F)c1F | n | n | n | n | n | n
O=C(N/N=C/c1ccc(Cl)cc1)c1ccc2c(c1)OCO2 | 90.3 | n | n | n | 51.3 | n
O=C(N/N=C/c1cccc(Oc2ccccc2)c1)c1ccc(O)cc1O | n | n | n | n | n | n
CCn1c(C(C)NC(=O)c2ccc(OC)c(OC)c2)nc2ccccc21 (centres undefined) | 70 | n | n | n | 18 | n
O=C(Cc1cccs1)NNC(=O)c1ccc(F)cc1 | n | n | n | n | n | n
CCCSc1nnc(CNS(=O)(=O)c2ccc(C)cc2)n1C | n | n | n | u | n | n
COC(=O)c1cc(NC(=O)COC(=O)CN2C(=O)C3CC=CCC3C2=O)cc(C(=O)OC)c1 (centres undefined) | x | n | x | n | x | x
COc1ccc(NC(=S)Nc2cc(-c3ccccc3)[nH]n2)cc1Cl | n | n | n | n | 20.0 | n
Cc1cccc(C)c1Nc1n[nH]c(=S)s1 | x | 13µM | x | x | x | x
Nc1nc(Cl)nc2ccc(Br)cc12 | 53 | n | n | n | 67 | n
Cc1nn(C(C)(C)C)c(N)c1-c1ccccc1 | n | n | n | n | n | n
COc1ccc2nc(NC3=NCCC3)sc2c1 | 153 | n | n | n | 53 | n
COc1ccc(C(=O)NC2CC(=O)N(c3ccc4c(c3)OCCO4)C2)cc1 (centres undefined) | x | n | x | x | x | x
CCOCCCNC(=S)Nc1ccc2nc3n(c(=O)c2c1)CCCCC3 | n | n | x | n | n | n
CN(Cc1nc(-c2cccs2)no1)CC1COCCO1 (centres undefined) | 61.4 | n | n | n | 33.2 | n
O=C(Nc1ccc(N2CCOCC2)c(Cl)c1)c1ccc2c(c1)OCCO2 | n | n | n | n | n | n
Cc1cccc(-n2c(-c3ccco3)n[nH]c2=S)c1 | n | u | n | n | n | 17.8µM
CCn1cc(S(=O)(=O)c2ccc(C)cc2)c(=O)c2cc(OC)ccc21 | n | n | n | n | n | n
COc1ccccc1C(CNc1ccc(S(=O)(=O)N2CCCC2)cc1[N+](=O)[O-])N(C)C (centres undefined) | n | n | n | n | n | n
SMILES | Shiga toxin inh | TbPYK inhibitor | NS1 function inh | SARS PLpro yeast | CHX counter | LmPK inh
COc1cccc(/C=N\n2c(C)nnc2C)c1OC | n | n | n | n | n | n
Cc1nc2ccc(NC(=O)c3cccnc3)cc2s1 | n | n | x | n | n | n
COc1ccc(/C=C/C(=O)O)cc1 | n | n | x | n | n | x
Cc1cc(C(=O)Nc2cccnc2)no1 | n | n | n | n | n | n
Cc1ccccc1N=C1Nc2ccccc2CS1 | 122 | n | n | n | 29 | n
Cc1cc2oc3c(c(=O)c2cc1C)C1(C(=O)N(C)c2ccccc21)N(CCO)C3=O (centres undefined) | x | n | x | x | x | x
CSCC(C)N1CCC(N2CCC(C(=O)NCc3ccccn3)CC2)CC1 (centres undefined) | n | n | n | u | n | n
COc1ccc(C2C(C(=O)c3cccs3)=C(O)C(=O)N2Cc2cccnc2)cc1OC (centres undefined) | 110.4 | n | n | n | 37.8 | n
COc1ccc(-c2nc(NC3=NCCCCC3)sc2C)cc1 | n | n | x | n | n | n
Cc1cccc(Cn2c(=O)n3nc(-c4ccccc4)nc3c3ccccc32)c1 | x | n | x | x | x | x
C=CCN1C(=O)/C(=C\c2ccc(OC(=O)c3ccco3)c(OC)c2)SC1=S | n | n | x | n | 27 | n

High-throughput results deposited in PubChem BioAssay by National Center for Advancing Translational Sciences (NCATS).
